Results filed as inconclusive are left out. Unmarked numbers belong to inactive results. Activity calls are given as the source filed them. Calls come from the whole dose curve; as a rule, active = well fitted cell-killing curve with a large enough effect; inconclusive = small, poorly fitted or top-dose-only effect, or effect the other way; inactive = no such curve, though single readings can be large or run the other way.
Tested on: CASKI
Test: Confirmatory qHTS for gynecologic anti-cancer compounds from libraries of approved drugs and bioactive compounds; note: nearly all actives have a fitted effect of over 55% in size
Conditions: gynecologic cancer cell panel viability, ATPlite luminescence, 48 h; series mostly up to 57.6 µM; activity change, negative = viability loss: at the top concentration
Method in brief: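 Seeding 1,000 cells per well preceded overnight (16 h) attachment, after which 48 h drug treatment across 57.5 uM–0.977 nM (11 points) was applied. Remaining cellular ATP, detected by ATPlite luminescence, defined IC50.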
% is set by controls: 0 for no effect and ±100 for the full control effect; potency is the fitted concentration of half-maximal effect.

SMILES	activity change, negative = viability loss	Potency
CCN[C@H]1C[C@H](C)S(=O)(=O)c2sc(S(N)(=O)=O)cc21	34.2%	–
C#C[C@]1(O)CC[C@H]2[C@@H]3CCC4=CC(=O)CC[C@@H]4[C@H]3CC[C@@]21CC	-2.14%	–
O=C(Nc1cn[nH]c1-c1nc2ccc(CN3CCOCC3)cc2[nH]1)NC1CC1	–	2.73 µM (active)
COC(=O)c1ccc2c(C(=Nc3ccc(N(C)C(=O)CN4CCN(C)CC4)cc3)c3ccccc3)c(O)[nH]c2c1	-13.2%	–
CCCc1nn(C)c2c(=O)[nH]c(-c3cc(S(=O)(=O)N4CCN(C)CC4)ccc3OCC)nc12	20.6%	–
CC[C@@]1(O)C(=O)OCc2c1cc1n(c2=O)Cc2cc3cc(O)ccc3nc2-1	–	0.243 µM (active)
COc1cccc2c1C(=O)c1c(O)c3c(c(O)c1C2=O)C[C@@](O)(C(=O)CO)C[C@@H]3O[C@H]1C[C@H](N)[C@H](O)[C@H](C)O1	–	8.63 µM (active)
CN1C2CCC1CC(OC(=O)[C@H](CO)c1ccccc1)C2 (some centres not stated)	-4.01%	–
CC(=O)O[C@H]1C(=O)[C@@]2(C)[C@H]([C@H](OC(=O)c3ccccc3)[C@]3(O)C[C@H](OC(=O)[C@H](O)[C@@H](NC(=O)c4ccccc4)c4ccccc4)C(C)=C1C3(C)C)[C@]1(OC(C)=O)CO[C@@H]1C[C@@H]2O	-4.63% [at 10.7 µM]	–
CNCc1ccc(-c2[nH]c3cc(F)cc4c3c2CCNC4=O)cc1	19.2%	–
Cc1c(C)n(Cc2ccc(-c3ccccc3C(=O)O)cc2)c2ccc(C(=O)N[C@@H](C)c3ccc([N+](=O)[O-])cc3)cc12	9.23%	–
O=C(Nc1cccnc1)N1CCC(Cc2cccc(Oc3ccc(C(F)(F)F)cn3)c2)CC1	–	12.2 µM (active)
